# Measurements: the supplement of paper PMC6522484
# Structures can show the parent of a compound that is named as a salt. ± gives the standard deviation of the averaged measurements.
# Legend:
# DLD1 [1] = experiment: cell viability (CellTiter-Glo) relative to plate median (fraction of plate median); higher = more viable cells; conditions: 10 µM, treatment time 24 h
# Procedure, shortened: (§1)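 Colorectal cancer cell lines carrying stably transduced lentiviral TCF/Wnt firefly luciferase reporters (7TFP or TCF4/Wnt) were plated in 384-well plates and treated 24 h later with kinase inhibitor library compounds at a final 10 µM for 24 h. Firefly luciferase or CellTiterGlo luminescence was read on parallel plates with a Tecan F500 reader. Signals were normalised per well to the plate median in webcellHTS2 (additive, no log transformation), and values are the mean of two independent replicates.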
# HCT116 [2] = experiment: as above; conditions: 10 µM; treatment time 24 h; reporter: TCF4/Wnt
# Procedure, shortened: as §1
# SW480 [3] = experiment: as above; conditions: 10 µM; treatment time 24 h; reporter: 7TFP
# Procedure, shortened: as §1
# DLD1 [4] = experiment: TCF/Wnt firefly luciferase reporter signal relative to plate median (fraction of plate median); higher = higher Wnt reporter signal; conditions: 10 µM, treatment time 24 h
# Procedure, shortened: as §1
# HCT116 [5] = experiment: as above; conditions: 10 µM; treatment time 24 h; reporter: TCF4/Wnt
# Procedure, shortened: as §1
# SW480 [6] = experiment: as above; conditions: 10 µM; treatment time 24 h; reporter: 7TFP
# Procedure, shortened: as §1
SMILES,cell viability (DLD1 [1]; reporter: 7TFP),cell viability (DLD1 [1]; reporter: TCF4/Wnt),cell viability (HCT116 [2]),cell viability (SW480 [3]),TCF/Wnt firefly luciferase reporter signal (DLD1 [4]; reporter: 7TFP),TCF/Wnt firefly luciferase reporter signal (DLD1 [4]; reporter: TCF4/Wnt),TCF/Wnt firefly luciferase reporter signal (HCT116 [5]),TCF/Wnt firefly luciferase reporter signal (SW480 [6])
CC1(COc2ccc3c(c2)ncn3-c2ccc3cccc(N4CCC(N)CC4)c3n2)COC1,0.975 ± 0.02,1.14 ± 0.11,0.536 ± 0.13,1.02 ± 0.014,1.48 ± 0.25,1.73 ± 0.064,0.288 ± 0.11,1.64 ± 0.014
COc1cc2ncnc(Nc3ccc(O)c(Br)c3)c2cc1OC,1.04 ± 0.13,0.98 ± 0.029,1.13 ± 0.28,1.01,1.11 ± 0.021,0.832 ± 0.11,1.11 ± 0.17,1.17 ± 0.014
CC(C)(C)c1cc(NC(=O)Nc2ccc(-c3cn4c(n3)sc3cc(OCCN5CCOCC5)ccc34)cc2)no1 [Quizartinib (AC220)],0.994 ± 0.19,0.989 ± 0.086,1.15 ± 0.11,1.095 ± 0.0071,0.789 ± 0.4,1.04 ± 0.014,1.22 ± 0.18,1.26 ± 0.021
O=C1NC(=O)/C(=C\c2ccc3nccnc3c2)S1,1 ± 0.038,1.04 ± 0.063,1.04 ± 0.042,0.854 ± 0.055,1.38 ± 0.05,1.48 ± 0.021,1.96 ± 0.18,1.3 ± 0.33
Cc1cc(Nc2nc(N[C@@H](C)c3ccc(F)cc3)c(C#N)cc2F)n[nH]1,0.875 ± 0.17,0.843 ± 0.062,0.831 ± 0.015,1.02 ± 0.035,1.14 ± 0.23,1.15 ± 0.25,1.22 ± 1.1,0.804 ± 0.38
CCOc1cc2ncc(C#N)c(Nc3ccc(OCc4ccccn4)c(Cl)c3)c2cc1NC(=O)/C=C/CN(C)C [Neratinib (HKI-272)],0.817 ± 0.03,0.877 ± 0.1,0.982 ± 0.083,0.541 ± 0.72,0.521 ± 0.3,0.763 ± 0.05,0.53 ± 0.33,0.508 ± 0.7
C#Cc1cccc(Nc2ncnc3cc(OCCOC)c(OCCO)cc23)c1 [OSI-420 (Desmethyl Erlotinib)],0.993 ± 0.038,0.954 ± 0.011,1.075 ± 0.0071,0.987 ± 0.047,0.826 ± 0.023,0.927 ± 0.12,0.465 ± 0.3,0.668 ± 0.39
CCc1cc2c(cc1N1CCC(N3CCOCC3)CC1)C(C)(C)c1[nH]c3cc(C#N)ccc3c1C2=O,1.05 ± 0.071,0.995 ± 0.064,1.18 ± 0.26,0.853 ± 0.033,1.08 ± 0.078,1.05 ± 0.12,1.01 ± 0.17,0.638 ± 0.31
CCc1cc(Nc2nccc(-c3c(-c4ccc(OC)c(C(=O)Nc5c(F)cccc5F)c4)nc4ccccn34)n2)c(OC)cc1N1CCC(N2CCN(S(C)(=O)=O)CC2)CC1,0.925 ± 0.059,0.995 ± 0.12,1.1 ± 0.028,0.974 ± 0.066,0.939 ± 0.035,0.977 ± 0.047,1.25 ± 0.05,1.24 ± 0.085
CC[C@H](Nc1ncnc2[nH]cnc12)c1nc2cccc(F)c2c(=O)n1-c1ccccc1,1.05 ± 0.14,0.999 ± 0.086,1.11 ± 0.042,0.996 ± 0.02,0.977 ± 0.089,0.788 ± 0.024,0.777 ± 0.3,0.751 ± 0.26
COCC(=O)NC/C=C/c1ccc2ncnc(Nc3ccc(Oc4ccc(C)nc4)c(C)c3)c2c1,0.964 ± 0.14,1.035 ± 0.0071,1.06 ± 0.014,0.952 ± 0.059,1.18 ± 0.064,1.19 ± 0.17,0.786 ± 0.27,0.927 ± 0.43
C#Cc1cccc(Nc2ncnc3cc(OCCOC)c(OCCOC)cc23)c1 [Erlotinib HCl],1.035 ± 0.0071,0.934 ± 0.034,1.14 ± 0.078,1 ± 0.013,0.888 ± 0.023,0.73 ± 0.0057,0.729 ± 0.4,0.868 ± 0.3
O=C(O)c1ccc2c(c1)nc(Nc1cccc(Cl)c1)c1ccncc12 [cx-4945 (Silmitasertib)],1 ± 0.057,0.955 ± 0.079,0.839 ± 0.042,1 ± 0.092,0.508 ± 0.15,0.651 ± 0.2,0.627 ± 0.36,0.612 ± 0.1
COc1cc(N2CCC(N3CCN(C)CC3)CC2)ccc1Nc1ncc(Cl)c(Nc2ccccc2S(=O)(=O)C(C)C)n1,0.799 ± 0.069,0.884 ± 0.0071,0.733 ± 0.057,0.923 ± 0.054,0.909 ± 0.21,1.14 ± 0.035,1.2 ± 0.12,0.767 ± 0.057
CNC(=O)c1ccc(-c2cnc3ncc(Cc4ccc5ncccc5c4)n3n2)cc1F,0.987 ± 0.089,0.931 ± 0.043,1.22 ± 0.2,0.8805 ± 0.0064,1.07 ± 0.078,1.14 ± 0.16,0.899 ± 0.02,0.652 ± 0.26
Cn1cnc2c(F)c(Nc3ccc(Br)cc3Cl)c(C(=O)NOCCO)cc21 [AZD6244 (Selumetinib)],1.11 ± 0.042,1.08 ± 0.035,0.914 ± 0.066,1.125 ± 0.0071,1.45 ± 0.021,1.42 ± 0.16,0.99 ± 0.52,1.34 ± 0.72

SMILES,cell viability (DLD1 [1]; reporter: 7TFP),cell viability (DLD1 [1]; reporter: TCF4/Wnt),cell viability (HCT116 [2]),cell viability (SW480 [3]),TCF/Wnt firefly luciferase reporter signal (DLD1 [4]; reporter: 7TFP),TCF/Wnt firefly luciferase reporter signal (DLD1 [4]; reporter: TCF4/Wnt),TCF/Wnt firefly luciferase reporter signal (HCT116 [5]),TCF/Wnt firefly luciferase reporter signal (SW480 [6])
CCS(=O)(=O)N1CC(CC#N)(n2cc(-c3ncnc4[nH]ccc34)cn2)C1,1.025 ± 0.0071,1.02 ± 0.021,1.22 ± 0.092,0.943 ± 0.0014,1.09 ± 0.16,0.764 ± 0.18,0.974 ± 0.11,0.985 ± 0.021
O=c1c(O)c(-c2ccc(O)c(O)c2)oc2cc(O)cc(O)c12 [Quercetin (Sophoretin)],1.19 ± 0.035,1.02 ± 0.046,1.23 ± 0.092,0.92 ± 0.013,1.07 ± 0.014,1.04 ± 0.035,1.16 ± 0.071,0.978 ± 0.073
COc1cc2nccc(Oc3ccc(NC(=O)C4(C(=O)Nc5ccc(F)cc5)CC4)cc3)c2cc1OC [XL-184 free base (Cabozantinib)],1 ± 0.08,1.02 ± 0.05,1.095 ± 0.0071,0.9465 ± 0.0035,1.14 ± 0.14,0.846 ± 0.078,1.05 ± 0.23,1.03 ± 0.1
C=CC(=O)Nc1cccc(Oc2nc(Nc3ccc(N4CCN(C)CC4)cc3OC)ncc2Cl)c1,1.24 ± 0.014,1.08 ± 0.042,1.14 ± 0.05,0.922 ± 0.064,1.16 ± 0.078,1.05 ± 0.05,0.722 ± 0.55,0.71 ± 0.31
Cc1nc(NC(=O)N2CCC[C@H]2C(N)=O)sc1-c1ccnc(C(C)(C)C(F)(F)F)c1,0.977 ± 0.047,0.996 ± 0.034,0.938 ± 0.1,1.09 ± 0.028,0.558 ± 0.062,0.711 ± 0.13,0.985 ± 0.13,0.791 ± 0.024
FC(F)c1nc2ccccc2n1-c1nc(N2CCOCC2)nc(N2CCOCC2)n1,0.82 ± 0.08,0.835 ± 0.016,0.829 ± 0.042,1.065 ± 0.0071,0.673 ± 0.019,0.891 ± 0.11,1.01 ± 0.061,1.03 ± 0.17
O=C1NC(=O)C(=Cc2ccc(-c3ccc(F)cc3)o2)S1 (stereo in doubt),1.08 ± 0.11,1.11 ± 0.064,1.09 ± 0.11,0.937 ± 0.1,1.25 ± 0.021,1.55 ± 0.16,1.29 ± 0.38,1.1 ± 0.13
CNC(=O)c1cc(Oc2ccc(NC(=O)Nc3ccc(Cl)c(C(F)(F)F)c3)c(F)c2)ccn1 [Regorafenib (BAY 73-4506)],1.04 ± 0.021,0.985 ± 0.092,1 ± 0.024,1.13 ± 0.014,0.816 ± 0.21,0.7185 ± 0.005,0.742 ± 0.34,1.03 ± 0.31
COc1cc(Nc2ncc3c(n2)-c2ccc(Cl)cc2C(c2c(F)cccc2OC)=NC3)ccc1C(=O)O [MLN8237 (Alisertib)],0.987 ± 0.047,0.95 ± 0.067,0.954 ± 0.12,0.943 ± 0.014,1.08 ± 0.014,1.16 ± 0.16,1.01 ± 0.12,0.974 ± 0.066
O=C(NOCC(O)CO)c1cc(Br)c(F)c(F)c1Nc1ccc(I)cc1F (stereo unspecified),1.17 ± 0.12,0.96 ± 0.13,0.891 ± 0.047,1.19 ± 0.028,1.72 ± 0.38,1.47 ± 0.16,1.95 ± 0.47,2.33 ± 0.064
NC(=O)c1ccc(N(C(N)=O)c2c(F)cccc2F)nc1-c1ccc(F)cc1F,0.966 ± 0.016,1.045 ± 0.0071,1.13 ± 0.085,0.91 ± 0.025,0.904 ± 0.019,0.756 ± 0.0014,0.921 ± 0.071,0.752 ± 0.08
O=C1NC(=O)/C(=C/c2ccc(-c3ccc(F)cc3O)o2)S1,1.09 ± 0.092,1.21 ± 0.028,1.19 ± 0.092,1.04 ± 0.14,0.905 ± 0.13,1.34 ± 0.47,1.7 ± 0.71,1.41 ± 0.35
COc1cc(Nc2ncc(F)c(Nc3ccc4c(n3)NC(=O)C(C)(C)O4)n2)cc(OC)c1OC [R406(free base)],1.2 ± 0.18,0.99 ± 0.085,1.2 ± 0.05,0.968 ± 0.037,1.26 ± 0.028,1.16 ± 0.13,1.38 ± 0.37,1.29 ± 0.042
C[S+]([O-])c1ccc(-c2nc(-c3ccc(F)cc3)c(-c3ccncc3)[nH]2)cc1 (stereo unspecified),0.99 ± 0.099,1.02 ± 0.028,1.11 ± 0.035,0.913 ± 0.0099,0.82 ± 0.16,0.884 ± 0.22,1.26 ± 0.38,0.935 ± 0.064
CCn1nnc2c(N3CCOCC3)nc(-c3ccc(NC(=O)Nc4ccc(C(=O)N5CCN(C)CC5)cc4)cc3)nc21,1.21 ± 0.16,1.09 ± 0.092,0.683 ± 0.11,1.14 ± 0.028,0.633 ± 0.025,1.19 ± 0.042,0.59 ± 0.19,0.821 ± 0.054
N#CCNC(=O)c1ccc(-c2ccnc(Nc3ccc(N4CCOCC4)cc3)n2)cc1,1.06 ± 0.014,1.12 ± 0.021,1.25 ± 0.078,1.09 ± 0.035,1.32 ± 0.26,1.16 ± 0.13,1.31 ± 0.25,0.923 ± 0.34
